This is an account of results in PubChem BioAssay (NCI).

This is part of a sample that, as a whole, favours compounds with a hit. Of some 83,000 tested, about 20% had one in any assay.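 Step 1: grow cells in 96-well plates. Step 2: add test compound at a single concentration. Step 3: incubate 48 h. Step 4: record percent growth.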 Values without a mark were called inactive. The source made the active and inactive calls. How the source made its calls: active means growth percent below 10; inactive means the rest.

What all share (assay): NCI-60 one-dose screen, 48 h (100 = growth as untreated, 0 = no growth, -100 = all killed)
Holding throughout (conditions): 10 µM unless noted

In assay [1] the test system is HCT-15 colon.
Assay [2] has as its system HT29 colon.
Assay [3] has as its system SNB-75 CNS.
Assay [4] has as its system SNB-19 CNS.
In assay [5] the test system is U251 CNS.
The subject of assay [6] is PC-3 prostate.
For assay [7], the system named is SK-MEL-5 melanoma.
The test system of assay [8] is UACC-62 melanoma.
Assay [9] deals with SK-MEL-28 melanoma.

For the compound `Cc1ccccc1-c1nc(C(Cl)Cl)nc2cc(-c3ccccc3)nn12`, the growth in [1] was 36.1%; in assay [2] it was 13.7%; in [3] it was 8.7% (active); in [4], 69.8%; in assay [5], 47.2%; in [6], 62%. For the same compound, the growth in assay [7] is 86.4%; in assay [8] it was 74.4%; in [9], 97.3%.

Turning to `Cc1ccc(S(=O)(=O)Nc2ccc(-c3cc(-c4cccc(F)c4)c(C#N)c(N)n3)cc2)cc1`, the growth in assay [1] was -23.3% (active); in assay [2], -7.07% (active); in [3], -11.7% (active); in [4] it was 51.4%; in [5], 22.6%; in assay [6], 18.6%. Besides, the growth in assay [7] is 28.4%; in assay [8] it was -6.88% (active); in assay [9] it was -33.3% (active).

As for `CCC(=O)c1c(C)[nH]c(C)c1C`, the growth in assay [1] was 10.6%; in assay [2] it was 36.9%; in [3] it was 109%; in [4] it was 94%; in assay [5], 82.5%; in assay [6] it was 79.9%. The results for the growth in assay [7], in assay [8] and in assay [9] were 88.9%, 95.7% and 134%, respectively.

For `NC(N)=N/N=C/c1ccc(-c2ccc(-c3ccc(Cl)cn3)s2)cc1`, the growth is -4.03% (active) in assay [1]; 11.9% in assay [2]; 88.9% in assay [3]; 94.2% in [4]; 20.6% in [5]; -42.3% (active) in assay [6]. Moreover, the figures for the growth in assay [7], in assay [8] and in assay [9] were 91.6%, 99.1% and 99.2%, respectively.

In the case of `Cc1csc(Nc2nc(-c3ccc(Cl)cc3)nc(C(Cl)(Cl)Cl)n2)n1`, the growth in assay [1] was 84.1%; in assay [2], 63.1%; in assay [3], 89.4%; in assay [4], 72.9%; in assay [5], 72.8%; in assay [6], 74.1%. Moreover, the growth was 93.1% in [7], 83.2% in assay [8] and 92% in assay [9].

Regarding `c1cc(N2CCCC2)c2nc(-c3[nH]ncc3Nc3ncnc4[nH]ccc34)[nH]c2c1`, the growth in assay [1] was -26.4% (active); in assay [2] it was 1.13% (active); in assay [3] it was -59.6% (active); in [4] it was -13.1% (active); in assay [5], 3% (active); in assay [6], 3.86% (active). Moreover, the growth in assay [7] is -89.3% (active); in assay [8] it was -78.5% (active); in [9], -53.3% (active).

`c1csc(-c2nc(-c3cc4ccccc4c(N4CCOCC4)n3)cs2)c1`: the growth is 90.4% in [1]; 97.1% in assay [2]; 81.5% in [3]; 87.1% in assay [4]; 82.2% in assay [5]; 93.4% in assay [6]. Also, the growth in [7] was 54.5%; in assay [8], 28.9%; in assay [9], 55.2%.

Take `C=C(C)[C@@H]1CC[C@]2(C(=O)N3CCCNCC3)CC[C@]3(C)[C@H](CC[C@@H]4[C@@]5(C)CCC(=O)C(C)(C)[C@@H]5CC[C@]43C)[C@@H]12`: the growth is 84.1% in assay [1]; 61% in assay [2]; 56.9% in assay [3]; 91.2% in assay [4]; 78% in assay [5]; 78.3% in [6]. In addition, the results for the growth in assay [7], in [8] and in [9] were 94.1%, 99.1% and 103%, respectively.

As for `C/C(=N\NC(=O)C(C)SC(C)C(=O)N/N=C(\C)c1cccnc1)c1cccnc1` (stereo unspecified), the growth in [1] is 102%; in [2], 94.1%; in assay [3], 89.7%; in assay [4], 110%; in assay [5], 110%; in [6] it was 101%. The values for the growth in assay [7], in assay [8] and in [9] were 98.4%, 101% and 113%, respectively.

Take `N#CC1=C(N)Oc2c(c(N)nn2-c2ccccc2)C1c1ccc(Cl)cc1Cl` (stereo unspecified): the growth in assay [1] is 100%; in assay [2] it was 115%; in assay [3], 73.2%; in assay [4] it was 95.2%; in assay [5] it was 91.6%; in assay [6], 94.5%. Further, the figures for the growth in assay [7], in [8] and in [9] were 101%, 88.7% and 104%, respectively.

Take `Cc1cc2nc3c4cc(O)ccc4n(CCN(C)C)c3nc2cc1C`: the growth in assay [1] is -29.3% (active); in assay [2], 1.97% (active); in assay [3], -5.77% (active); in assay [4] it was 2.18% (active); in [5], 3.44% (active); in assay [6], 6.53% (active). The growth in assay [7] was -27.4% (active); in assay [8] it was -49.5% (active); in assay [9], -8.23% (active).

For `COc1cccc2c1C(=O)c1c(O)c3c(c(O)c1C2=O)C[C@@](O)(C(=O)CO)C[C@@H]3OC1C[C@H](N)[C@H](O)[C@H](C)O1` (stereo partly specified), the growth is 18.4% in assay [1]; -13.1% (active) in [2]; -76.1% (active) in assay [3]; 8.7% (active) in assay [4]; 2.94% (active) in [5]; -2.52% (active) in [6]. The figures for the growth in assay [7], in [8] and in assay [9] were -86.4% (active), -59% (active) and -30% (active), respectively.

Regarding `C=C(C)[C@@H]1CC[C@]2(C)CC[C@]3(C)[C@H](CC[C@@H]4[C@@]5(C)CCCNC(C)(C)[C@@H]5CC[C@]43C)[C@@H]12`, the growth in assay [1] is 19.2%; in assay [2], 3.37% (active); in [3], 85.9%; in assay [4] it was 96.3%; in assay [5], 11.9%; in assay [6] it was 78.9%. In addition, the growth was 98.4% in assay [7], 105% in assay [8] and 105% in assay [9].

Regarding `COc1ccc(-c2cc(/C=C/C(=O)c3ccc(OC)c(OC)c3)[nH]n2)cc1`, the growth in [1] was 12.5%; in assay [2], 1.11% (active); in assay [3], 9.56% (active); in assay [4] it was 27%; in assay [5] it was 4.42% (active); in [6], 4.36% (active). In addition, the results for the growth in [7], in assay [8] and in assay [9] were 51.3%, 37.3% and 53.9%, respectively.
